Molecules are shown by their SMILES. About 79,000 compounds went through this panel and 15% of them were active in at least one assay; those are over-represented in the sample as a whole. Unmarked numbers belong to inactive results. Activity calls are given as the source filed them. Cut-off read from the data, not from the text of the source: active = growth inhibition above about 70%; inactive = the rest.

This experiment is described as follows: NCI Yeast Anticancer Drug Screen. Data for the rad50 strain (AID 155).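 Note: 0% = growth of vehicle-only cultures of the same strain.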 The settings on record: S. cerevisiae rad50 strain growth inhibition; at 11.0 µM; hits give high values. In outline:
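Inhibition values express reduced yeast growth in compound-treated cultures relative to vehicle-treated controls.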
With `CNC(=O)OCc1c(COC(=O)NC)c(C)n(-c2ccc(Cl)c(Cl)c2)c1C`, the growth inhibition was -16%.
Take `COc1ccc2nc(N/N=C/c3sccc3C)cc(C)c2c1`: the growth inhibition was -12%.
In the case of `O=C(O)/C=C\C(=O)NNc1ccc(Br)cc1` it was 99% (active).
With `S=c1[nH]nc(Cc2ccccc2)c(=S)[nH]1`, the growth inhibition is 36%.
Consider `COc1ccc2nc3cccc([N+](=O)[O-])c3c(NCCCO)c2c1`, for which the growth inhibition is 95% (active).
Consider `CCN(CC)CCSc1c2ccccc2nc2cc(NCC(=O)Nc3ccccc3-c3ccccc3NC(=O)CNc3ccc4c(SCCN(CC)CC)c5ccccc5nc4c3)ccc12`, for which the growth inhibition was 15%.
For the molecule `Cc1ccc(N(C=O)c2c([N+](=O)[O-])cc([N+](=O)[O-])c3c2=[N+]([O-])CN=3)cc1`, the growth inhibition is 25%.
In the case of `COc1ccc(C(=O)OCCc2ccccc2)cc1` it was 1%.
The result for `COc1ccc(C(=O)NCCN(C)C)c2nc3ccccc3cc12` reads 93% (active).
Take `NCC(O)CSCc1ccc(Cl)cc1` (stereo not drawn): the growth inhibition was 2%.
On to `CN(C)/N=N/c1nc[nH]c1C(N)=O`, for which the growth inhibition is 7%.
As to `O=c1[nH]c(=O)n(CCCO)cc1F`, the growth inhibition was -10%.
In the case of `COc1ccc(/C(=N/O)c2ccccc2C2=Nc3ccccc3C(NCc3ccccc3)O2)cc1C` (stereo not drawn) it was 11%; in that of `CCCC(=O)OC(OC(=O)CCC)c1ccc([N+](=O)[O-])o1`, 10%; in that of `O=C(/C(=C/c1ccccc1)CBr)c1ccccc1`, 61%.
In the case of `O=C(Cc1ccccc1F)NC1=C(Cl)C(=O)c2ccccc2C1=O` it was 13%; in that of `Cc1cccc(N2CCN(C(=O)/C(=C/c3ccccc3)NC(=O)c3ccccc3)CC2)c1`, 29%; in that of `c1cc(Nc2ccc3c(c2)OCO3)c2cc(C3CCCCC3)ccc2n1`, 5%.
As to `Cc1ccc2nc(N/N=C/c3ccc(C)s3)cc(C)c2c1`, the growth inhibition was -1%.
The result for `COc1cc(NCCCCCNC(C)C)c2ncccc2c1Cl` reads 4%.
In the case of `COc1ccc2cc(CN3CCC(C4CCN(Cc5ccc6cc(OC)ccc6c5)CC4)CC3)ccc2c1` it was 9%; in that of `CC(=O)O/N=C/c1c2ccccc2cc2ccccc12`, 5%.
The result for `CC[C@@]1(OC(=O)CN(C)C)C(=O)OCc2c1cc1n(c2=O)Cc2cc3ccccc3nc2-1` reads 96% (active); that for `CC1(C)CC(=O)C(C(CC(c2ccccc2)c2cc3c(cc2O)OCO3)C2=C(O)CC(C)(C)CC2=O)=C(O)C1` (stereo not drawn), 33%; that for `CCCCCCC(CCl)c1sc(-c2csc(CCNC(=O)OC(C)(C)C)n2)nc1C(=O)OC` (stereo not drawn), 5%.
Turning to `CCOC(=O)C1=C(C)NC(C)=C(C(=O)OCC)C1c1cccc([N+](=O)[O-])c1`, the growth inhibition is 31%.
On to `Cc1ccc2c(/C=C/c3ccc(N(C)C)cc3)ccnc2c1C`, for which the growth inhibition was -20%.
In the case of `O=C1C(Br)=CC(Br)(Br)C=C1Br`, the growth inhibition is 30%.

The values are drawn from PubChem BioAssay (NCI).
